PubChem BioAssay (EPA / NIEHS)
Calls of active or inactive are those of the source. The calls were made as follows: active = hit-call score of the fitted dose curve at least 0.9, where 1 is the maximum; inactive = score below 0.9.

Test: CCTE_Padilla_ZF_Score.Spine: CCTE's 144 Hour Post-fertilization zebrafish Assay Score for Spine Malformation, Padilla Lab (AID 2284407)
Outline: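 Wild-type zebrafish embryos, one per well in Hanks' solution, dosed at 6–8 hpf in sealed plates at 26C, 14:10 h light:dark; rinsed at 5 dpf. Two blinded assessors scored spinal defects by stereomicroscopy at 6 dpf; fitted versus DMSO.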

Row | SMILES | outcome
1 | O=S(=O)(OCC(F)(F)F)C(F)(F)C(F)(F)C(F)(F)C(F)(F)F | inactive
2 | O=C(O)C(F)(F)C(F)(F)C(F)(F)C(F)(F)C(F)(F)C(F)(F)C(F)F | inactive
3 | NC(=O)C(F)(F)C(F)(F)C(F)(F)C(F)F | inactive
4 | CO[Si](C)(CCC(F)(F)C(F)(F)C(F)(F)C(F)(F)C(F)(F)C(F)(F)F)OC | inactive
5 | OCC(O)CC(F)(F)C(F)(F)C(F)(F)C(F)(F)C(F)(F)C(F)(F)C(F)(F)C(F)(F)F (stereo not drawn) | inactive
6 | O=C(O)C(F)(F)C(F)(F)C(F)(F)OC(F)(F)F | inactive
7 | OCCCCC(F)(F)C(F)(F)C(F)(F)C(F)(F)F | inactive
8 | O=S(=O)(O)CCC(F)(F)C(F)(F)C(F)(F)C(F)(F)F | inactive
9 | O=C(O)C(F)(F)C(F)(F)C(F)(F)C(=O)O | inactive
10 | C[Si](Cl)(Cl)CCC(F)(F)C(F)(F)C(F)(F)C(F)(F)C(F)(F)C(F)(F)F | inactive
11 | NC(O)(C(F)(F)F)C(F)(F)F | inactive
12 | O=C(O)C(F)(F)OC(F)(F)C(F)(F)OC(F)(F)C(F)(F)OC(F)(F)F | inactive
13 | OCC(O)CC(F)(F)C(F)(F)C(F)(F)C(F)(F)F (stereo not drawn) | inactive
14 | CCN(CCO)S(=O)(=O)C(F)(F)C(F)(F)C(F)(F)C(F)(F)C(F)(F)C(F)(F)C(F)(F)C(F)(F)F | inactive
15 | OC(O)C(F)(F)C(F)(F)F | inactive
16 | OCC(F)(F)C(F)(F)C(F)(F)C(F)(F)C(F)(F)C(F)(F)CO | inactive
17 | C=CC(=O)OCCC(F)(F)C(F)(F)C(F)(F)C(F)(F)F | inactive

Test: CCTE_Padilla_ZF_Score.Swim_bladder: CCTE's 144 Hour Post-fertilization zebrafish Assay Score for Swim Bladder Malformation, Padilla Lab (AID 2284408)
Outline: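 Wild-type zebrafish embryos, one per well in 10% Hanks', dosed at 6–8 hpf, sealed, reared at 26C and rinsed at 5 dpf. Blinded assessors scored uninflated swim bladder by stereomicroscopy at 6 dpf, relative to DMSO.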

Row | SMILES | AC50 | outcome
18 | O=S(=O)(OCC(F)(F)F)C(F)(F)C(F)(F)C(F)(F)C(F)(F)F | 88.8 µM (active) | –
19 | O=C(O)C(F)(F)C(F)(F)C(F)(F)C(F)(F)C(F)(F)C(F)(F)C(F)F | – | inactive
20 | NC(=O)C(F)(F)C(F)(F)C(F)(F)C(F)F | – | inactive
21 | CO[Si](C)(CCC(F)(F)C(F)(F)C(F)(F)C(F)(F)C(F)(F)C(F)(F)F)OC | – | inactive
22 | OCC(O)CC(F)(F)C(F)(F)C(F)(F)C(F)(F)C(F)(F)C(F)(F)C(F)(F)C(F)(F)F (stereo not drawn) | 6.73 µM (active) | –
23 | O=C(O)C(F)(F)C(F)(F)C(F)(F)OC(F)(F)F | – | inactive
24 | OCCCCC(F)(F)C(F)(F)C(F)(F)C(F)(F)F | 30.6 µM (active) | –
25 | O=S(=O)(O)CCC(F)(F)C(F)(F)C(F)(F)C(F)(F)F | – | inactive
26 | O=C(O)C(F)(F)C(F)(F)C(F)(F)C(=O)O | – | inactive
27 | C[Si](Cl)(Cl)CCC(F)(F)C(F)(F)C(F)(F)C(F)(F)C(F)(F)C(F)(F)F | – | inactive
28 | NC(O)(C(F)(F)F)C(F)(F)F | – | inactive
29 | O=C(O)C(F)(F)OC(F)(F)C(F)(F)OC(F)(F)C(F)(F)OC(F)(F)F | – | inactive
30 | OCC(O)CC(F)(F)C(F)(F)C(F)(F)C(F)(F)F (stereo not drawn) | – | inactive
31 | CCN(CCO)S(=O)(=O)C(F)(F)C(F)(F)C(F)(F)C(F)(F)C(F)(F)C(F)(F)C(F)(F)C(F)(F)F | – | inactive
32 | OC(O)C(F)(F)C(F)(F)F | – | inactive
33 | OCC(F)(F)C(F)(F)C(F)(F)C(F)(F)C(F)(F)C(F)(F)CO | 11.6 µM (active) | –
34 | C=CC(=O)OCCC(F)(F)C(F)(F)C(F)(F)C(F)(F)F | 88.3 µM (active) | –

Test: CCTE_Padilla_ZF_Score.Position: CCTE's 144 Hour Post-fertilization zebrafish Assay Score for Position, Padilla Lab (AID 2284409)
Outline: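 Wild-type zebrafish embryos (with chorions) exposed singly from 6–8 hpf in sealed wells of Hanks' solution at 26C, rinsed at 5 dpf. At 6 dpf, blinded assessors scored abnormal water-column position by brightfield stereomicroscopy, relative to DMSO.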

Row | SMILES | outcome | AC50
35 | O=S(=O)(OCC(F)(F)F)C(F)(F)C(F)(F)C(F)(F)C(F)(F)F | inactive | –
36 | O=C(O)C(F)(F)C(F)(F)C(F)(F)C(F)(F)C(F)(F)C(F)(F)C(F)F | inactive | –
37 | NC(=O)C(F)(F)C(F)(F)C(F)(F)C(F)F | inactive | –
38 | CO[Si](C)(CCC(F)(F)C(F)(F)C(F)(F)C(F)(F)C(F)(F)C(F)(F)F)OC | inactive | –
39 | OCC(O)CC(F)(F)C(F)(F)C(F)(F)C(F)(F)C(F)(F)C(F)(F)C(F)(F)C(F)(F)F (stereo not drawn) | – | 17.6 µM (active)
40 | O=C(O)C(F)(F)C(F)(F)C(F)(F)OC(F)(F)F | inactive | –
41 | OCCCCC(F)(F)C(F)(F)C(F)(F)C(F)(F)F | – | 34.1 µM (active)
42 | O=S(=O)(O)CCC(F)(F)C(F)(F)C(F)(F)C(F)(F)F | inactive | –
43 | O=C(O)C(F)(F)C(F)(F)C(F)(F)C(=O)O | inactive | –
44 | C[Si](Cl)(Cl)CCC(F)(F)C(F)(F)C(F)(F)C(F)(F)C(F)(F)C(F)(F)F | inactive | –
45 | NC(O)(C(F)(F)F)C(F)(F)F | inactive | –
46 | O=C(O)C(F)(F)OC(F)(F)C(F)(F)OC(F)(F)C(F)(F)OC(F)(F)F | inactive | –
47 | OCC(O)CC(F)(F)C(F)(F)C(F)(F)C(F)(F)F (stereo not drawn) | inactive | –
48 | CCN(CCO)S(=O)(=O)C(F)(F)C(F)(F)C(F)(F)C(F)(F)C(F)(F)C(F)(F)C(F)(F)C(F)(F)F | inactive | –
49 | OC(O)C(F)(F)C(F)(F)F | inactive | –
50 | OCC(F)(F)C(F)(F)C(F)(F)C(F)(F)C(F)(F)C(F)(F)CO | inactive | –
51 | C=CC(=O)OCCC(F)(F)C(F)(F)C(F)(F)C(F)(F)F | inactive | –

Test: CCTE_Padilla_ZF_Score.Living: CCTE's 144 Hour Post-fertilization zebrafish Assay Score for Viability, Padilla Lab (AID 2284410);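 also: larval death at 6 dpf judged by absent heartbeat or coagulation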
Outline: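 Wild-type zebrafish embryos were exposed singly from 6–8 hpf in sealed wells of Hanks' solution at 26C, then rinsed at 5 dpf. At 6 dpf, blinded assessors scored mortality (no heartbeat or coagulation) by stereomicroscopy, fitted against DMSO.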

Row | SMILES | outcome | AC50
52 | O=S(=O)(OCC(F)(F)F)C(F)(F)C(F)(F)C(F)(F)C(F)(F)F | inactive | –
53 | O=C(O)C(F)(F)C(F)(F)C(F)(F)C(F)(F)C(F)(F)C(F)(F)C(F)F | inactive | –
54 | NC(=O)C(F)(F)C(F)(F)C(F)(F)C(F)F | inactive | –
55 | CO[Si](C)(CCC(F)(F)C(F)(F)C(F)(F)C(F)(F)C(F)(F)C(F)(F)F)OC | inactive | –
56 | OCC(O)CC(F)(F)C(F)(F)C(F)(F)C(F)(F)C(F)(F)C(F)(F)C(F)(F)C(F)(F)F (stereo not drawn) | – | 17.7 µM (active)
57 | O=C(O)C(F)(F)C(F)(F)C(F)(F)OC(F)(F)F | inactive | –
58 | OCCCCC(F)(F)C(F)(F)C(F)(F)C(F)(F)F | – | 88.8 µM (active)
59 | O=S(=O)(O)CCC(F)(F)C(F)(F)C(F)(F)C(F)(F)F | inactive | –
60 | O=C(O)C(F)(F)C(F)(F)C(F)(F)C(=O)O | inactive | –
61 | C[Si](Cl)(Cl)CCC(F)(F)C(F)(F)C(F)(F)C(F)(F)C(F)(F)C(F)(F)F | inactive | –
62 | NC(O)(C(F)(F)F)C(F)(F)F | inactive | –
63 | O=C(O)C(F)(F)OC(F)(F)C(F)(F)OC(F)(F)C(F)(F)OC(F)(F)F | inactive | –
64 | OCC(O)CC(F)(F)C(F)(F)C(F)(F)C(F)(F)F (stereo not drawn) | inactive | –
65 | CCN(CCO)S(=O)(=O)C(F)(F)C(F)(F)C(F)(F)C(F)(F)C(F)(F)C(F)(F)C(F)(F)C(F)(F)F | inactive | –
66 | OC(O)C(F)(F)C(F)(F)F | inactive | –
67 | OCC(F)(F)C(F)(F)C(F)(F)C(F)(F)C(F)(F)C(F)(F)CO | inactive | –
68 | C=CC(=O)OCCC(F)(F)C(F)(F)C(F)(F)C(F)(F)F | – | 20.9 µM (active)
